This note sets out measurements from PubChem BioAssay (NCI).

About 79,000 compounds went through this panel and 15% of them were active in at least one assay; those are over-represented in the sample as a whole. Unmarked numbers belong to inactive results. Active and inactive are the calls of the source. Cut-off read from the data, not from the text of the source: active = growth inhibition above about 70%; inactive = the rest.

One experiment in a line: NCI Yeast Anticancer Drug Screen. Data for the rad50 strain (AID 155).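 Note: 0% = growth of vehicle-only cultures of the same strain.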 The note with it: S. cerevisiae rad50 strain growth inhibition; at 50.0 µM; active compounds read high. A digest of the protocol:
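Genetically altered yeast (DNA repair pathway); compound treatment; growth inhibition vs vehicle ctrl.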
As to `Oc1ccc2nccnc2c1`, the growth inhibition is 10.1%.
In the case of `CCC1(COC(NC(=O)c2ccccc2)(C(F)(F)F)C(F)(F)F)COC1`, the growth inhibition was -14.2%.
The same measure, in the same setting: then `CCOC(=O)CC1(O)Oc2cc3c(cc2C(c2cc(OC)c(OC)c(OC)c2)C1C(=O)OCC)OCO3` (stereo not given), with -0.75%; and `CC(=O)/C(C)=C\C1C(C)=CCCC1(C)C` (stereo not given), with -4.5%.
For `C1=CC2CCC1C1CSCC21` (stereo not given), the growth inhibition is -3.15%.
The same measure, in the same setting: then `Nc1nc2ncc(=O)[nH]c2c(=O)[nH]1`, with -35.1%; and `COc1ccc2c(c1)OC(OC)(c1ccc(OC)c(OC)c1)C(O)(OC)C2=O` (stereo not given), with 39.4%; and `COC(=O)C1C(C)C1c1ccc2c(c1)OCO2` (stereo not given), with 2.65%.
On the same count and under the same terms, then `CSc1nc2c(cnn2C)c(=O)[nH]1`, with 14.7%; and `O=C(Nc1ccc(F)cc1)Nc1ccc(I)cc1`, with 13.2%; and `CN(C)c1ccc(/C=N/N=C2\C(=O)Nc3c(Cl)cc(Cl)cc32)cc1`, with 25.2%.
On the same count and under the same terms, then `O=C(Nc1cc(-c2ccccc2)nn1-c1ccccc1)c1ccc(Cl)cc1`, with -16.4%.
On to `O=C(O)c1cnc2cc3c(cc2c1Nc1cccc(Cl)c1)OCO3`, for which the growth inhibition was -2.25%.
In the case of `O=C(NCCN1CCOCC1)c1ccc(C(=O)NCCN2CCOCC2)cc1`, the growth inhibition is 35%.
On to `OCC1NC(COC2OC(CO)C(O)C(O)C2O)C(O)C(O)C1O` (stereo not given), for which the growth inhibition was -17.5%.
Same read-out and setting: then `CC(C)Sc1nc(NC(=O)N(C)N=O)cc(=O)[nH]1`, with -3.4%.
Same read-out and setting: then `S=C(S)NCCCn1ccnc1`, with -11.8%; and `C=Cc1ccc(C[n+]2cccc(C(N)=O)c2)cc1`, with -15.2%.
Still for that read-out and setting: then `NC1=C(O)/C(=N/NS(=O)(=O)c2ccccc2)C(c2cccc(Cl)c2)O1` (stereo not given), with 30.4%; and `O=C1O/C(=C(\Br)c2cccc3ccccc23)c2ccccc21`, with -18.1%.
As to `O=C1c2cccc3cccc(c23)C(=O)N1C(Cc1ccccc1)c1ccccc1` (stereo not given), the growth inhibition is -15.5%.
On the same count and under the same terms, then `CC(=O)Nc1ccc(/C=C/C(=O)c2sc(-c3cccnc3)nc2C)cc1`, with 33.2%.
In the case of `O=S(=O)(c1ccc(Br)cc1)N1CCN(S(=O)(=O)c2ccc(Br)cc2)CC1`, the growth inhibition is -24.4%.
Still for that read-out and setting: then `Cc1nc2nc[nH]n2c1N=Nc1ccccc1`, with -28.3%; and `CCOc1ccc(C(C)(CC)c2cc3c(cc2OC)OCO3)cc1` (stereo not given), with -18.9%.
Still for that read-out and setting: then `O=C1C(O)=C(Br)C(=O)C(O)=C1Br`, with 6.2%; and `CCOC(=O)C(CC(c1ccc2c(c1)OCO2)C(C(=O)N(C(C)C)C(C)C)[N+](=O)[O-])C(=O)OCC` (stereo not given), with 54.9%.
As for `OC(CBr)c1cc(-c2ccccc2)nc2c(Cl)cc(Cl)cc12` (stereo not given), the growth inhibition was 31.9%.
Same read-out and setting: then `COC1CC(NC(C)=O)C2OC(c3ccccc3)OCC2O1` (stereo not given), with 4.35%; and `COc1cc2c(c(OC)c1OC)-c1ccc(OC)c(=O)cc1C(NC(=O)CCCCCNc1ccc(N=[N+]=[N-])cc1[N+](=O)[O-])CC2` (stereo not given), with 88.5% (active).
Still for that read-out and setting: then `CC1(C)N=C(N)N=C(N)N1c1ccc(CCCCc2ccccc2)cc1`, with 99.6% (active); and `Cn1c(=O)c(C(=O)NC23CC4CC(CC(C4)C2)C3)c(O)c2ccccc21`, with -44.2%.
The same measure, in the same setting: then `NC(=O)C1CCCCC1C(=O)O` (stereo not given), with 1.5%.
In the case of `Cc1ccncc1.[O]=[Ge].[O]=[Ge].[O]=[Ge].[O]=[Ge].[O]=[Ge].[O]=[Ge][OH].[O]=[Ge][OH]`, the growth inhibition was -27.3%.
The same measure, in the same setting: then `CCCCCCCCCCCCSC(=O)CCC(=O)O`, with -49.5%; and `CS(=O)(=O)OCC(CCl)(CCl)CCl`, with -4.5%; and `Oc1ccc(Br)cc1C(=S)N1CCOCC1`, with 9.3%.
Still for that read-out and setting: then `CCCCCCCCCCC(C(=O)O)C1(C(=O)O)CCC(=O)O1` (stereo not given), with -15.7%; and `COc1ccc(C=O)c(C(=O)O)c1OC`, with -7.7%.
On the same count and under the same terms, then `c1ccc(CCC2OCC(c3ccccc3)O2)cc1` (stereo not given), with -21.9%.

A short description of another experiment: NCI Yeast Anticancer Drug Screen. Data for the mec2-1 strain (AID 157). The following applies: S. cerevisiae mec2-1 strain, at 50.0 µM, active compounds read high. A digest of the protocol: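 Test agents were screened against the mec2-1 yeast strain, with defined DNA repair or cell cycle alteration. Growth was scored as inhibition against vehicle-only controls.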
For `Oc1ccc2nccnc2c1`, the growth inhibition was 1.6%.
The same measure, in the same setting: then `CCC1(COC(NC(=O)c2ccccc2)(C(F)(F)F)C(F)(F)F)COC1`, with -1.9%; and `CCOC(=O)CC1(O)Oc2cc3c(cc2C(c2cc(OC)c(OC)c(OC)c2)C1C(=O)OCC)OCO3` (stereo not given), with -5.9%; and `CC(=O)/C(C)=C\C1C(C)=CCCC1(C)C` (stereo not given), with -33.4%.
On the same count and under the same terms, then `C1=CC2CCC1C1CSCC21` (stereo not given), with -11.6%; and `Nc1nc2ncc(=O)[nH]c2c(=O)[nH]1`, with -4.2%; and `COc1ccc2c(c1)OC(OC)(c1ccc(OC)c(OC)c1)C(O)(OC)C2=O` (stereo not given), with 14.8%.
Same read-out and setting: then `COC(=O)C1C(C)C1c1ccc2c(c1)OCO2` (stereo not given), with 2.05%.
For `CSc1nc2c(cnn2C)c(=O)[nH]1`, the growth inhibition is -1.95%.
For the compound `O=C(Nc1ccc(F)cc1)Nc1ccc(I)cc1`, the growth inhibition was 1.15%.
Still for that read-out and setting: then `CN(C)c1ccc(/C=N/N=C2\C(=O)Nc3c(Cl)cc(Cl)cc32)cc1`, with -0.25%.
On to `O=C(Nc1cc(-c2ccccc2)nn1-c1ccccc1)c1ccc(Cl)cc1`, for which the growth inhibition was -19.9%.
The same measure, in the same setting: then `O=C(O)c1cnc2cc3c(cc2c1Nc1cccc(Cl)c1)OCO3`, with -4.05%; and `O=C(NCCN1CCOCC1)c1ccc(C(=O)NCCN2CCOCC2)cc1`, with 22.9%; and `OCC1NC(COC2OC(CO)C(O)C(O)C2O)C(O)C(O)C1O` (stereo not given), with -14.9%.
`CC(C)Sc1nc(NC(=O)N(C)N=O)cc(=O)[nH]1`: the growth inhibition is -3.45%.
On the same count and under the same terms, then `S=C(S)NCCCn1ccnc1`, with 23.8%; and `C=Cc1ccc(C[n+]2cccc(C(N)=O)c2)cc1`, with -17%; and `NC1=C(O)/C(=N/NS(=O)(=O)c2ccccc2)C(c2cccc(Cl)c2)O1` (stereo not given), with 23.4%.
As for `O=C1O/C(=C(\Br)c2cccc3ccccc23)c2ccccc21`, the growth inhibition was -30.4%.
The same measure, in the same setting: then `O=C1c2cccc3cccc(c23)C(=O)N1C(Cc1ccccc1)c1ccccc1` (stereo not given), with -49.4%.
Still for that read-out and setting: then `CC(=O)Nc1ccc(/C=C/C(=O)c2sc(-c3cccnc3)nc2C)cc1`, with 11.8%; and `O=S(=O)(c1ccc(Br)cc1)N1CCN(S(=O)(=O)c2ccc(Br)cc2)CC1`, with -23.9%.
Still for that read-out and setting: then `Cc1nc2nc[nH]n2c1N=Nc1ccccc1`, with -2.55%; and `CCOc1ccc(C(C)(CC)c2cc3c(cc2OC)OCO3)cc1` (stereo not given), with -14.3%; and `O=C1C(O)=C(Br)C(=O)C(O)=C1Br`, with -12.2%.
With `CCOC(=O)C(CC(c1ccc2c(c1)OCO2)C(C(=O)N(C(C)C)C(C)C)[N+](=O)[O-])C(=O)OCC` (stereo not given), the growth inhibition is 21.4%.
On the same count and under the same terms, then `OC(CBr)c1cc(-c2ccccc2)nc2c(Cl)cc(Cl)cc12` (stereo not given), with -8.45%; and `COC1CC(NC(C)=O)C2OC(c3ccccc3)OCC2O1` (stereo not given), with 11.2%.
On to `COc1cc2c(c(OC)c1OC)-c1ccc(OC)c(=O)cc1C(NC(=O)CCCCCNc1ccc(N=[N+]=[N-])cc1[N+](=O)[O-])CC2` (stereo not given), for which the growth inhibition was 84.4% (active).
As for `CC1(C)N=C(N)N=C(N)N1c1ccc(CCCCc2ccccc2)cc1`, the growth inhibition is 99.7% (active).
Same read-out and setting: then `Cn1c(=O)c(C(=O)NC23CC4CC(CC(C4)C2)C3)c(O)c2ccccc21`, with -37%; and `NC(=O)C1CCCCC1C(=O)O` (stereo not given), with 5%.
Same read-out and setting: then `Cc1ccncc1.[O]=[Ge].[O]=[Ge].[O]=[Ge].[O]=[Ge].[O]=[Ge].[O]=[Ge][OH].[O]=[Ge][OH]`, with -35.4%; and `CCCCCCCCCCCCSC(=O)CCC(=O)O`, with -11.9%.
On the same count and under the same terms, then `CS(=O)(=O)OCC(CCl)(CCl)CCl`, with 0.55%; and `Oc1ccc(Br)cc1C(=S)N1CCOCC1`, with 18.4%.
On to `CCCCCCCCCCC(C(=O)O)C1(C(=O)O)CCC(=O)O1` (stereo not given), for which the growth inhibition is -32.4%.
The same measure, in the same setting: then `COc1ccc(C=O)c(C(=O)O)c1OC`, with -52.9%.
Still for that read-out and setting: then `c1ccc(CCC2OCC(c3ccccc3)O2)cc1` (stereo not given), with 18.6%.
